Structures can show the parent of a compound that is named as a salt.
System: Saccharomyces cerevisiae BY4741 SeMeCo community
Test: z-score of subpopulation abundance vs DMSO median, subpopulation auxotrophic for UM; higher = larger share of this subpopulation than in DMSO controls
Settings: 10 µM; 24 h; SM minimal medium; subpopulation (auxotrophy): UM
Summary of the method: (§1)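 Scoring was based on each subpopulation's abundance, expressed as a z-score against the vehicle-well median. A Saccharomyces cerevisiae BY4741 community with four plasmids, each restoring one auxotrophy and encoding a distinct fluorescent protein, was pre-grown overnight to OD600 1.0, diluted to 0.3, and added at 70 µl to 384-well plates acoustically predosed with library drugs (10 µM final). It then grew 24 h in minimal SM medium before paraformaldehyde fixation and automated confocal microscopy, with single-auxotroph fluorescent strains setting thresholds and autofluorescence correction.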

| Compound | z-score of subpopulation abundance |
| --- | --- |
| CCC(=O)Oc1ccc2c(c1)CCC1C2CCC2(C)C(OC(=O)CC)CCC12 (stereo not drawn) [Estradiol dipropionate(17-Beta-Estradiol-3,17-Dipropionate)] | 0.34 |
| O=C(O)C[C@H](O)C[C@H](O)/C=C/c1c(C2CC2)nc2ccccc2c1-c1ccc(F)cc1 [Pitavastatin Calcium] | 1.84 |
| CN(C)CCN1C(=O)c2cccc3cc(N)cc(c23)C1=O [Amonafide] | -0.24 |
| c1ccc(-c2ccc(C(c3ccccc3)n3ccnc3)cc2)cc1 (centres undefined) [Bifonazole] | 0.46 |
| CO/N=C(\C(=O)N[C@@H]1C(=O)N2C(C(=O)O)=C(Cn3ccc(=N)n3CCO)CS[C@H]12)c1csc(N)n1 [Cefoselis Sulfate] | 0.03 |
| OC(CCN1CCCCC1)(c1ccccc1)C1CCCCC1 (centres undefined) [Trihexyphenidyl hydrochloride] | 0.41 |
| C[C@H](NCc1ccc(OCc2cccc(F)c2)cc1)C(N)=O [Safinamide Mesylate] | 0.17 |

System: Saccharomyces cerevisiae BY4741 SeMeCo community
Test: z-score of subpopulation abundance vs DMSO median, subpopulation auxotrophic for HL; higher = larger share of this subpopulation than in DMSO controls
Settings: 10 µM; 24 h; SM minimal medium; subpopulation (auxotrophy): HL
Summary of the method: as §1

| Compound | z-score of subpopulation abundance |
| --- | --- |
| C#CCN[C@@H]1CCc2ccccc21 [Rasagiline Mesylate] | 0.37 |
| OCc1ccccc1O[C@@H]1O[C@H](CO)[C@@H](O)[C@H](O)[C@H]1O [Salicin] | -0.58 |
| CCCCCOc1ccc(-c2ccc(-c3ccc(C(=O)N[C@H]4C[C@@H](O)[C@@H](O)NC(=O)[C@@H]5[C@@H](O)[C@@H](C)CN5C(=O)[C@H]([C@@H](C)O)NC(=O)[C@H]([C@H](O)[C@@H](O)c5ccc(O)cc5)NC(=O)[C@@H]5C[C@@H](O)CN5C(=O)[C@H]([C@@H](C)O)NC4=O)cc3)cc2)cc1 | 31.2 |
| COc1cc2c(cc1OC)[C@@H]1Cc3ccc(OC)c(OC)c3CN1CC2 [Rotundine] | 0.52 |
| C[C@H](NCc1ccc(OCc2cccc(F)c2)cc1)C(N)=O [Safinamide] | 0.15 |
| CC1(C)S[C@@H]2[C@H](NC(=O)COc3ccccc3)C(=O)N2[C@H]1C(=O)O [Penicillin V potassium salt] | -0.72 |
| CC[C@H]1OC(=O)C[C@@H](O)[C@H](C)[C@@H](O[C@@H]2O[C@H](C)[C@@H](O[C@H]3C[C@@](C)(O)[C@@H](O)[C@H](C)O3)[C@H](N(C)C)[C@H]2O)[C@@H](CC=O)C[C@@H](C)C(=O)/C=C/C(C)=C/[C@@H]1CO[C@@H]1O[C@H](C)[C@@H](O)[C@@H](OC)[C@H]1OC [Tylosin] | 2.73 |
| C[N+]1(C)[C@@H]2C[C@@H](OC(=O)C(O)(c3cccs3)c3cccs3)C[C@H]1[C@@H]1O[C@@H]12 [Tiotropium Bromide hydrate] | -0.52 |
| CCN(CC)CCOCCOC(=O)C1(c2ccccc2)CCCC1 [Pentoxyverine Citrate] | -0.72 |
| CC1=C(CC(=O)O)c2cc(F)ccc2/C1=C\c1ccc([S+](C)[O-])cc1 (centres undefined) [Sulindac] | 0.1 |
| C#C[C@]1(O)CC[C@H]2[C@@H]3CCC4=CCCC[C@@H]4[C@H]3CC[C@@]21C [Lynestrenol] | -0.15 |
| CN(C)CCCN1c2ccccc2Sc2ccc(Cl)cc21 [Chlorpromazine HCl] | -0.55 |
| NC(=O)N1c2ccccc2C=Cc2ccccc21 [Carbamazepine] | -0.72 |
| CC(=O)OCC(CCn1cnc2cnc(N)nc21)COC(C)=O [Famciclovir] | 0.32 |
| C[C@@H]1CC(=O)NN=C1c1ccc(NN=C(C#N)C#N)cc1 [Levosimendan] | -0.63 |
| N[C@@H](CCC(=O)O)C(=O)O [(S)-Glutamic acid] | -0.27 |
| c1cnc2cc3c(cc2n1)[C@@H]1CNC[C@H]3C1 [Varenicline Tartrate] | 0.16 |
| NC[C@@H]1O[C@H](O[C@H]2[C@@H](O)[C@H](O[C@@H]3[C@@H](O)[C@H](N)C[C@H](N)[C@H]3O[C@H]3O[C@H](CN)[C@@H](O)[C@H](O)[C@H]3N)O[C@@H]2CO)[C@H](N)[C@@H](O)[C@@H]1O [Neomycin sulfate] | -0.31 |
| C#CCC(Cc1cnc2nc(N)nc(N)c2n1)c1ccc(C(=O)N[C@@H](CCC(=O)O)C(=O)O)cc1 (some centres undefined) [Pralatrexate] | 4.02 |
| CCCCCCCCCCCCCCCC[N+](C)(C)C [Cetrimonium Bromide (CTAB)] | 10.9 |
| C#C[C@]1(O)CC[C@H]2[C@@H]3CCC4=CCCC[C@@H]4[C@H]3C(=C)C[C@@]21CC [Desogestrel] | 0.58 |
| C=CC[N+]1([C@H]2C[C@H]3[C@@H]4CC[C@H]5C[C@H](O)[C@@H](N6CCOCC6)C[C@]5(C)[C@H]4CC[C@]3(C)[C@H]2OC(C)=O)CCCC1 [Rocuronium Bromide] | -0.71 |

From the supplement of paper PMC8975748
